Holding throughout (experiment): NCI-60 one-dose screen, 48 h (100 = growth as untreated, 0 = no growth, -100 = all killed)
In experiment [1] the test system is SK-MEL-2 melanoma. To be noted: 10 µM.
Experiment [2] deals with EKVX NSCLC. As to conditions: 10 µM.
Experiment [3] relates to SN12C renal. To be noted: 10 µM.
In experiment [4] the test system is UO-31 renal. To be noted: 10 µM.
For experiment [5], the system named is TK-10 renal. To be noted: 10 µM unless noted.
Experiment [6] deals with ACHN renal. As to conditions: 10 µM.
Experiment [7] has as its system CAKI-1 renal. As to conditions: 10 µM.
Experiment [8] relates to A498 renal. To be noted: 10 µM.
Experiment [9] concerns CCRF-CEM leukemia. To be noted: 10 µM.
In experiment [10] the test system is MOLT-4 leukemia. As to conditions: 10 µM.

Compounds without any hit were thinned out: in the full panel of roughly 83,000, 20% have a hit.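 Step 1: grow cells in 96-well plates. Step 2: add test compound at a single concentration. Step 3: incubate 48 h. Step 4: record percent growth.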 Values without a mark were called inactive. Active and inactive are the calls of the source. The calls were made as follows: active = growth percent below 10; inactive = the rest.

Turning to `COC(=O)c1cccc(Br)c1`, the growth in experiment [1] is 110%; in [2] it was 87.1%; in [3], 104%; in [4], 101%; in experiment [5], 106%; in experiment [6], 108%. In addition, the growth in experiment [7] is 102%; in [8], 86.3%; in [9], 98.2%; in experiment [10], 111%.

In the case of `CCOC(=O)c1ccc(Nc2sc(C(=O)c3cccc([N+](=O)[O-])c3)c(N)c2C#N)cc1`, the growth in [1] is 33%; in [2], 62.1%; in [3] it was 52.9%; in [4], 31.1%; in [5], 74.1%; in experiment [6] it was 41.3%. For the same molecule, the growth was -17.8% (active) in experiment [7], 38.4% in experiment [8], 5.1% (active) in [9] and 23.6% in experiment [10].

In the case of `CCOC(=O)Nc1cc2c(c(N)n1)N=C(c1ccccc1)CO2`, the growth in [1] was 19.1%; in experiment [2] it was 33.4%; in experiment [3], 29.3%; in experiment [4], 21.3%; in experiment [5], 53.3%; in experiment [6], 49.9%. Besides, the growth is 24.2% in experiment [7], 52% in experiment [8], 13.5% in [9] and 15.7% in experiment [10].

As for `Nc1ccc(N=Nc2ccc(S(=O)(=O)O)cc2)c2ccccc12`, the growth in experiment [1] was 102%; in experiment [2] it was 89.7%; in [3], 104%; in experiment [4], 65.2%; in [5], 140%; in experiment [6], 99.2%. In addition, the growth in [7] is 91.5%; in experiment [8], 126%; in experiment [9], 102%; in experiment [10] it was 88.9%.

Take `O=C(N/N=C\c1cc(Br)cc(Br)c1O)N/N=C/c1cc(Br)cc(Br)c1O`: the growth is -23.8% (active) in [1]; 69.3% in experiment [2]; 59% in experiment [3]; 31% in [4]; 65.5% in experiment [5]; 52.2% in [6]. Also, the growth in [7] is 41.4%; in experiment [8], 70.4%; in [9], 3.69% (active); in [10] it was 36.4%.

On to `CCOC(=O)C(C#N)Cc1ccccc1` (stereo not given), for which the growth in experiment [1] is 114%; in experiment [2], 114%; in experiment [3], 103%; in experiment [4], 94.5%; in [5] it was 106%; in [6], 110%. Also, the growth in experiment [7] is 98.7%; in [8] it was 114%; in experiment [9], 102%; in [10], 123%.

With `O=C(/C=C/C(=O)c1ccccc1)c1ccccc1`, the growth was 119% in [1]; 102% in experiment [2]; 108% in [3]; 97.6% in [4]; 86.9% in experiment [5]; 90.1% in [6]. The growth in experiment [7] is 94.9%; in [8], 85.2%; in [9], 37.9%; in experiment [10], 79.2%.

`COc1ccc(C(O)c2ccccc2)cc1` (stereo not given): the growth in experiment [1] was 112%; in [2] it was 101%; in [3], 104%; in [4], 81.9%; in experiment [5], 101%; in experiment [6], 106%. Moreover, the growth in [7] is 100%; in experiment [8], 102%; in experiment [9] it was 106%; in experiment [10], 94.1%.

Consider `C[N+](C)(C)C(=O)c1ccccc1`, for which the growth was 98.6% in experiment [1]; 108% in [2]; 95.8% in experiment [3]; 85.9% in experiment [4]; 102% in [5]; 107% in experiment [6]. Further, the growth was 99.9% in experiment [7], 98% in experiment [8], 104% in [9] and 103% in [10].

For the molecule `Cc1cc(C(O)(c2ccc(Nc3ccccc3)cc2)c2ccc(Nc3ccc(S(=O)(=O)O)cc3)cc2)ccc1N` (stereo not given), the growth is -33.1% (active) in [1]; 9.86% (active) in experiment [2]; 22.5% in experiment [3]; 3.47% (active) in experiment [4]; 7.3% (active) in experiment [5]; -13.2% (active) in [6]. The growth is 31.7% in experiment [7], 2.33% (active) in experiment [8], 2.35% (active) in experiment [9] and 8.2% (active) in experiment [10].

On to `COc1cc2c3c(n(C)c(=O)c2cc1OC)-c1cc2c(cc1C3=O)OCO2`, for which the growth is 113% in experiment [1]; 94.2% in experiment [2]; 87% in experiment [3]; 32.6% in [4]; 101% in experiment [5]; 26.6% in experiment [6]. The growth was 24.3% in experiment [7], 75.5% in [8], 29.5% in [9] and 18.3% in experiment [10].

Consider `COCCOCCCl`, for which the growth in [1] is 109%; in experiment [2], 112%; in [3], 104%; in [4], 97.2%; in [5], 102%; in experiment [6], 113%. In addition, the growth was 98.8% in experiment [7], 91.2% in experiment [8], 106% in experiment [9] and 117% in experiment [10].

As for `Cc1cc(N)ccc1-c1ccc(N)cc1C`, the growth in experiment [1] was 86.3%; in experiment [2], 106%; in [3], 98.5%; in [4], 77.1%; in experiment [5] it was 111%; in experiment [6] it was 99.1%. The growth in [7] was 94.8%; in [8], 97.1%; in [9], 105%; in experiment [10], 103%.

With `COc1cccc(Sc2ccc([N+](=O)[O-])c3no[n+]([O-])c23)c1`, the growth in [1] was 86.2%; in experiment [2], 91.9%; in experiment [3], 74.4%; in experiment [4], -21.5% (active); in experiment [5], 60.3%; in experiment [6], 9.88% (active). Also, the growth in [7] was 64.8%; in [8] it was 98%; in experiment [9] it was -19.5% (active); in experiment [10], 0.692% (active).

As to `S=C1CCCCCN1`, the growth is 105% in experiment [1]; 98.1% in experiment [2]; 100% in experiment [3]; 82.5% in [4]; 109% in [5]; 99.1% in experiment [6]. Further, the growth in experiment [7] was 93.9%; in [8], 101%; in experiment [9], 107%; in experiment [10], 111%.
